Test results reported in PubChem BioAssay AID1159580 (chemical genetic matrix, 2015).
Values joined by “and” are separate entries in the source; they are usually repeats but may differ in a detail not shown here. Equal values may be shown once. About 2,000 (36%) of roughly 5,500 compounds were called active. About 18% were inconclusive and are not listed. Cut-off read from the data, not from the text of the source: active = normalized growth mostly below about 0.91 (no sharp cut-off); inconclusive = no clear call, values can overlap the other calls; inactive = mostly above about 0.92. The list shows a part of the results.

Test: chemical genetic growth profiling, strain panel (AID 1159580);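 note: tested at 20 µM; growth read once vehicle control cultures reached saturation at 30 °C; 1 = growth at the plate median or of vehicle wells; lower values mean less growth of the strain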
Conditions: S. cerevisiae deletion strains, growth OD

Measured: normalized growth

Cc1cc(CC(=O)O)n(C)c1C(=O)c1ccc(Cl)cc1
inactive: locus YAL013W, strain DEP1, stronger effect = lower value 1 | locus YAL021C, strain ccr4, stronger effect = lower value 1 | locus YAL026C, strain drs2, stronger effect = lower value 1.04 | locus YAL030W, strain snc1, stronger effect = lower value 1.01 | locus YBL061C, strain skt5, stronger effect = lower value 1.04 | locus YBR009C, strain hhf1, stronger effect = lower value 0.999 | locus YBR021W, strain FUR4, stronger effect = lower value 0.979 | locus YBR023C, strain chs3, stronger effect = lower value 1.03 | locus YBR171W, strain sec66, stronger effect = lower value 1.04 | locus YBR229C, strain ROT2, stronger effect = lower value 0.997 | locus YBR231C, strain swc5, stronger effect = lower value 1.02 | locus YBR279W, strain paf1, stronger effect = lower value 1.02 | locus YCL011C, strain gbp2, stronger effect = lower value 1.03 | locus YCL016C, strain dcc1, stronger effect = lower value 1.04 | locus YCL029C, strain bik1, stronger effect = lower value 1.02 | locus YCL061C, strain MRC1, stronger effect = lower value 1.03 | locus YCL069W, strain vba3, stronger effect = lower value 1.04 | locus YCR088W, strain abp1, stronger effect = lower value 1.03 | locus YDL005C, strain med2, stronger effect = lower value 1.02 | locus YDL035C, strain GPR1, stronger effect = lower value 0.989 | locus YDL040C, strain nat1, stronger effect = lower value 1.02 | locus YDL074C, strain BRE1, stronger effect = lower value 0.978 | locus YDL101C, strain DUN1, stronger effect = lower value 1 | locus YDL134C, strain PPH21, stronger effect = lower value 1 | locus YDL185W, strain tfp1, stronger effect = lower value 0.997 | locus YDL192W, strain arf1, stronger effect = lower value 1.01 | locus YDR001C, strain nth1, stronger effect = lower value 1.02 | locus YDR069C, strain doa4, stronger effect = lower value 1.01 | locus YDR101C, strain arx1, stronger effect = lower value 1.01 | locus YDR137W, strain rgp1, stronger effect = lower value 1.04 | locus YDR150W, strain NUM1, stronger effect = lower value 0.998 | locus YDR159W, strain sac3, stronger effect = lower value 1.02 | locus YDR162C, strain NBP2, stronger effect = lower value 0.997 | locus YDR195W, strain ref2 1.02 | locus YDR297W, strain sur2, stronger effect = lower value 1.03 | locus YDR318W, strain mcm21, stronger effect = lower value 1 | locus YDR334W, strain swr1, stronger effect = lower value 1.03 | locus YDR335W, strain msn5, stronger effect = lower value 1.03 | locus YDR388W, stronger effect = lower value 0.998 | locus YDR392W, strain spt3, stronger effect = lower value 1.02 | locus YDR502C, strain sam2, stronger effect = lower value 0.995 | locus YEL003W, strain gim4, stronger effect = lower value 1.02 | locus YEL037C, strain rad23, stronger effect = lower value 1.02 | locus YEL061C, strain CIN8 (second series), stronger effect = lower value 1.03 | locus YEL061C, strain CIN8, stronger effect = lower value 1 | locus YER015W, strain faa2, stronger effect = lower value 1.03 | locus YER016W, strain bim1, stronger effect = lower value 1.04 | locus YER110C, stronger effect = lower value 1 | locus YER111C, strain swi4, stronger effect = lower value 1.02 | locus YER155C, strain BEM2 (second series), stronger effect = lower value 1.01 | locus YER155C, strain BEM2, stronger effect = lower value 0.982 | locus YER167W, strain BCK2, stronger effect = lower value 0.992 | locus YFR010W, strain ubp6, stronger effect = lower value 1.01 | locus YGL078C, strain dbp3, stronger effect = lower value 1 | locus YGL086W, strain mad1, stronger effect = lower value 0.998 | locus YGL167C, strain pmr1, stronger effect = lower value 1.02 | locus YGL173C, strain kem1, stronger effect = lower value 1.02 | locus YGL227W, strain vid30, stronger effect = lower value 1.02 | locus YGL240W, strain doc1, stronger effect = lower value 1 | locus YGL248W, strain PDE1, stronger effect = lower value 0.998 | locus YGL253W, strain hxk2, stronger effect = lower value 1.04 | locus YGR078C, strain PAC10, stronger effect = lower value 0.988 | locus YGR135W, strain pre9, stronger effect = lower value 0.988 | locus YGR229C, strain SMI1, stronger effect = lower value 0.998 | locus YGR252W, strain gcn5, stronger effect = lower value 0.945 | locus YHR013C, strain ard1, stronger effect = lower value 1.05 | locus YHR027C, strain rpn1, stronger effect = lower value 1.02 | locus YHR030C, strain SLT2, stronger effect = lower value 1 and 1.02 | locus YHR079C, strain IRE1 (second series), stronger effect = lower value 1 | locus YHR079C, strain IRE1, stronger effect = lower value 1.02 | locus YHR094C, strain hxt1, stronger effect = lower value 1 | locus YHR129C, strain ARP1, stronger effect = lower value 0.998 | locus YHR142W, strain chs7, stronger effect = lower value 1.05 | locus YHR200W, strain rpn10, stronger effect = lower value 1.01 | locus YIL066C, strain RNR3, stronger effect = lower value 0.994 | locus YIL073C, strain SPO22, stronger effect = lower value 1.02 | locus YIL125W, strain kgd1, stronger effect = lower value 1.01 | locus YIR030C, strain dcg1, stronger effect = lower value 1.01 | locus YJL092W, strain hpr5, stronger effect = lower value 1.03 | locus YJL095W, strain BCK1 (second series), stronger effect = lower value 1.03 | locus YJL095W, strain BCK1, stronger effect = lower value 0.959 and 1.01 | locus YJL115W, strain asf1, stronger effect = lower value 1.01 | locus YJL129C, strain trk1, stronger effect = lower value 1.06 | locus YJL134W, strain LCB3, stronger effect = lower value 1 | locus YJL154C, strain vps35, stronger effect = lower value 1.02 | locus YJL164C, strain tpk1, stronger effect = lower value 1.02 | locus YJL166W, strain qcr8, stronger effect = lower value 1.03 | locus YJL168C, strain set2, stronger effect = lower value 1.01 | locus YJL187C, strain SWE1 (second series), stronger effect = lower value 0.998 | locus YJL187C, strain SWE1, stronger effect = lower value 1.01 | locus YJR043C, strain POL32, stronger effect = lower value 0.997 | locus YJR066W, strain TOR1, stronger effect = lower value 0.954
